SRC2 inh = inhibition of GAL4-SRC2 driven luciferase reporter, primary screen, SRC2 inhibitor project, cell-based, luminescence. HEK293 GAL4-SRC2 luciferase reporter. inhibition, % at 9 µM. 370,000 compounds, 0.17% hits;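 active = inhibition above the mean inhibition of all tested compounds plus 3 SD, set per campaign, cut at about 52% in these data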
GalR3 antagonist = GalR3 antagonists in HEK293 cells, primary screen, cell-based, fluorescence readout | inhibition, % at 3 µM | AID 651719, 2012 | Galanin receptor type 3 (Homo sapiens), O60755 | 360,000 compounds, 0.44% hits | HEK293 GalR3-CNG cAMP membrane potential fluorescence; galR3 body fused to GalR1 C-terminus;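 active = inhibition above the screen-wide average plus 3 SD, cut at about 13% in these data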;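 also: forskolin and galanin both at EC90 stimulate the cells; cAMP rise reported by CNG channel membrane potential dye signal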
Target sequence (O60755 1-299 limits assumed): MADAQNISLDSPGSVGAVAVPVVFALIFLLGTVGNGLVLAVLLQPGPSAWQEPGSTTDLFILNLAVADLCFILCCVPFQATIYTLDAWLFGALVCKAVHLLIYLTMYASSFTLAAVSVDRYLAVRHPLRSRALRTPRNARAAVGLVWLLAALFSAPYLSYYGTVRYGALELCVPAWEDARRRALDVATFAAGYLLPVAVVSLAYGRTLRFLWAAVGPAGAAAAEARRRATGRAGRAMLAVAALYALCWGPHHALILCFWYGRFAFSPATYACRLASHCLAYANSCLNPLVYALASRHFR
NCOA1 inh = SRC1 coactivator transcriptional activity inhibitors, primary screen, cell-based, luminescence; Nuclear receptor coactivator 1 (Homo sapiens), Q15788; HEK293 GAL4-SRC1 luciferase reporter; inhibition, % at 3.6 µM; 360,000 compounds, 0.12% hits; AID 588354, 2011;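 active = inhibition above the campaign mean plus 3 SD, with each screening campaign given its own cutoff, cut at about 60% in these data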
NCOA3 inh = SRC3 coactivator transcriptional activity inhibitors, primary screen, cell-based, luminescence | Nuclear receptor coactivator 3 (Homo sapiens), Q9Y6Q9 | HEK293 GAL4-SRC3 luciferase reporter | inhibition, % at 3.6 µM | 360,000 compounds, 0.17% hits;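 active = inhibition above a per-campaign cutoff, the mean of all compounds plus 3 SD, cut at about 60% in these data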;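 also: higher means less SRC3-driven luciferase light from the GAL4 reporter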
NR5A2 inv ag = LRH-1 (NR5A2) inverse agonists, primary screen, cell-based, luminescence, HEK293T, StAR-luciferase reporter; Nuclear receptor subfamily 5 group A member 2 (Homo sapiens), O00482; LRH-1 transfected, 24 h; inhibition, % at 3.6 µM; 360,000 compounds, 0.13% hits;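 active = inhibition above the mean inhibition of all tested compounds plus 3 SD, cut at about 73% in these data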
NR2F2 inh = NR2F2 transcriptional activity inhibitors, primary screen, cell-based, luciferase reporter, HEK293T, luminescence | COUP transcription factor 2 (Homo sapiens), P24468 | HEK293T NGFI-A luciferase reporter | inhibition, % at 8.6 µM | 370,000 compounds, 0.7% hits | AID 686940, 2013;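 active = inhibition above a per-plate cutoff, mean inhibition of test wells between control levels plus 3 SD, cut at about 38% in these data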;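 also: cells cotransfected with COUP-TFII expression vector driving the NGFI-A reporter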
Target sequence (P24468 whole entry, looked up): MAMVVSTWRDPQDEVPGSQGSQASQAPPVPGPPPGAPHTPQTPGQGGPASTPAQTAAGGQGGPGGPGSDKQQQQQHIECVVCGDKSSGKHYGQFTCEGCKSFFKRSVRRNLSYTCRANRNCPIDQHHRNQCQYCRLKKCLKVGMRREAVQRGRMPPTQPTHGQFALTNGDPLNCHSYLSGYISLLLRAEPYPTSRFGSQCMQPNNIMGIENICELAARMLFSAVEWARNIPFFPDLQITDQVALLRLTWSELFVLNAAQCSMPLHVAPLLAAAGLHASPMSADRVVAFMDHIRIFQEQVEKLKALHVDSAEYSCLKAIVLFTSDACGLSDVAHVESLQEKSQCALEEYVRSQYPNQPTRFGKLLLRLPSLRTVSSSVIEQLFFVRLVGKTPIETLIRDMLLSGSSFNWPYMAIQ
VP16 Luc counter = Gal4-VP16 luciferase reporter inhibitors, counter-screen for COUP-TFII antagonist project, cell-based, luminescence, HEK293; 2,500 compounds, 25% hits; inhibition, % at 8.5 µM; shares compounds with NR2F2 inh; in the data active = inhibition above about 13%
NR2F2 inh conf = NR2F2 transcriptional activity inhibitors, confirmation, cell-based, luciferase reporter, HEK293, triplicate; 2,500 compounds, 45% hits; AID 687008, 2013; HEK293 NGFI-A luciferase reporter, luminescence; inhibition, % at 8.5 µM; shares compounds with NR2F2 inh;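 active = mean inhibition over three repeats above a set limit taken from the earlier primary screen, cut at about 38% in these data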
Each line names hits and unclear results; the compound was inactive in the other large screens (follow-up assays come after a bar, where shown); ! = not active in a repeat. Hits are enriched below; roughly 1.1% of the tested compounds scored in any of these assays.

CN(C)S(=O)(=O)c1cccc(NC(=O)c2ccc(COc3ccccc3)cc2)c1	NR2F2 inh 63 | VP16 Luc counter inactive | NR2F2 inh conf 52
CN(C)C(=O)c1cccc(-c2cnc3c(NC=O)cc(-c4cccc(C(F)(F)F)c4)cn23)c1	NR2F2 inh 46 | VP16 Luc counter inactive | NR2F2 inh conf inactive
CC(C)C(=O)NC(c1ccc([N+](=O)[O-])cc1)c1c(O)ccc2ccccc12 (stereo unspecified)	none
Cc1ccc2nc(NC(=O)C3CCN(S(=O)(=O)c4cccs4)CC3)sc2c1	NR2F2 inh 56.8 | VP16 Luc counter inactive | NR2F2 inh conf inactive
COC(=O)[C@]12C[C@H](CC(=O)NCc3ccc(OC)c(OC)c3)C(=O)N(Cc3ccc(Cl)cc3Cl)C1=C[C@H](C1CCCC1)O[C@@H]2C	none (no result: GalR3 antagonist, NCOA1 inh, NCOA3 inh, NR5A2 inv ag)
CCN(c1ccccc1)S(=O)(=O)c1cc(C(=O)Nc2ccc(F)c(F)c2)ccc1F	NR2F2 inh 44 | VP16 Luc counter inactive | NR2F2 inh conf inactive
Cc1cc(C2=NNC(=NC3CC3)SC2)c(C)n1-c1ccccc1F	SRC2 inh 92.8, NCOA1 inh 93.0, NCOA3 inh 88.5, NR5A2 inv ag 89.5, NR2F2 inh 97.1 | VP16 Luc counter 94.0 | NR2F2 inh conf 108.2
COc1ccc(-c2noc(CCC(=O)O)n2)cc1	none
COc1ccccc1CNc1nc2cc(-c3ccc(OC)c(OC)c3)sc2c(=O)n1C	NR2F2 inh 41 | VP16 Luc counter inactive | NR2F2 inh conf inactive
O=C1/C(=C\c2ccc(Cl)c(Cl)c2)CN(C(=O)CCN2CCOCC2)C/C1=C/c1ccc(Cl)c(Cl)c1	NR2F2 inh 85 | VP16 Luc counter 92 | NR2F2 inh conf 106
CCCOc1ccc(C2NC(=O)NC2=O)cc1 (stereo unspecified)	none
C=CCN1C(=O)[C@@H](CC(=O)N2CCOCC2)[C@]2(C(=O)OCC)CCCCC/C=C/12	none (no result: GalR3 antagonist, NCOA1 inh, NCOA3 inh, NR5A2 inv ag)
COC(=O)C1=C(C)N(Cc2cccc(C(F)(F)F)c2)C(=NCC2CC2)NC1c1ccc(F)cc1 (stereo unspecified)	none (no result: NCOA1 inh, NCOA3 inh, NR5A2 inv ag)
Cc1nccn1CCOc1ccccc1Cl	NR2F2 inh 68 | VP16 Luc counter inactive | NR2F2 inh conf inactive
COc1ccc(-c2cn[nH]c2-c2ccc(OCc3ccc([N+](=O)[O-])cc3)cc2O)cc1OC	NR2F2 inh 38 | VP16 Luc counter inactive | NR2F2 inh conf inactive
OC(c1ccc(CN2CCCCC2)cc1)c1ncc(-c2ccccc2)[nH]1 (stereo unspecified)	none
CCc1ccc(-c2nc(CSCC(=O)N3CCN(c4ccccn4)CC3)c(C)o2)cc1	NR2F2 inh 52 | VP16 Luc counter inactive | NR2F2 inh conf inactive
Cc1sc2ncnc(NCC(C)(C)N3CCOCC3)c2c1C	NR2F2 inh 42.6 | VP16 Luc counter inactive | NR2F2 inh conf 44.1
O=C1/C(=C/c2ccncc2)CCC/C1=C\c1ccncc1	SRC2 inh 74, NR2F2 inh 84 | VP16 Luc counter 66 | NR2F2 inh conf 90
OC(C1=CC(=Cc2ccncc2)c2ccccc21)c1ccncc1 (stereo unspecified)	NR2F2 inh 37.4 | VP16 Luc counter inactive | NR2F2 inh conf inactive
CCOC(=O)N1CCN(C(=O)c2ccc3c(c2)N(C)C(=O)/C(=C\c2ccc(OCC)c(OC)c2)S3)CC1	NR2F2 inh 51 | VP16 Luc counter inactive | NR2F2 inh conf inactive
COc1cc(SC)ccc1C(=O)N1CCN(Cc2ccc3c(c2)OCO3)CC1	NR2F2 inh 48 | VP16 Luc counter inactive | NR2F2 inh conf inactive
COc1cc(-n2c(C)nc3cc(C(=O)N4CC(C)CC(C)C4)ccc32)cc(OC)c1OC (stereo unspecified)	none (no result: GalR3 antagonist, NCOA1 inh, NCOA3 inh, NR5A2 inv ag)
Clc1ccc([C@H]2OC[C@@]3(CNCc4ccccc4)CS[C@H](c4ccc(Cl)cc4)N23)cc1	none (no result: SRC2 inh, GalR3 antagonist, NCOA1 inh, NCOA3 inh, NR5A2 inv ag)
CCc1ccc(S(=O)(=O)Nc2cc3c(cc2C)n(C)c(=O)n3C)cc1	NR2F2 inh 41 | VP16 Luc counter inactive | NR2F2 inh conf inactive
Nc1nc2c(ncn2[C@@H]2O[C@H](C(=O)N[C@H](Cc3ccccc3)C(=O)NCCCc3ccccc3)[C@@H](O)[C@H]2O)c(=O)[nH]1	none (no result: NCOA1 inh, NCOA3 inh, NR5A2 inv ag)
O=C(N/N=C/c1ccc([N+](=O)[O-])s1)c1ccccc1	NR2F2 inh 37.9 | VP16 Luc counter 31.1 | NR2F2 inh conf inactive
CC(C)(C)N1Cc2nnn(Cc3ccccc3)c2-c2cc(N3CCCCC3)ccc2S1(=O)=O	none (no result: GalR3 antagonist, NCOA1 inh, NCOA3 inh, NR5A2 inv ag)
Nc1nonc1C(=O)NCCNCc1cc(Br)ccc1OCc1ccc(F)cc1	NR2F2 inh 50 | VP16 Luc counter inactive | NR2F2 inh conf inactive
CN(CC(=O)Nc1ccc(Cl)cc1)C(=O)c1cccc(S(=O)(=O)N2CCN(Cc3ccccc3)CC2)c1	NR2F2 inh 37 | VP16 Luc counter inactive | NR2F2 inh conf inactive
Cc1ccc(C(=O)N2CCN(c3ccc(F)cc3)CC2)cc1S(=O)(=O)N1CCCCC1	NR2F2 inh 48.9 | VP16 Luc counter inactive | NR2F2 inh conf inactive
CN(C)c1ccc(/C=C/c2cccc[n+]2[O-])cc1	none
CC(C)N1Cc2nnn(Cc3ccccc3)c2-c2cc(F)ccc2S1(=O)=O	none (no result: GalR3 antagonist, NCOA1 inh, NCOA3 inh, NR5A2 inv ag)
NC(=O)c1ccc(NC(=O)c2ccc(COc3ccccc3Br)cc2)cc1	none
Cc1ccc(/C=C/C(=O)O)cc1S(=O)(=O)N1CCc2ccccc21	none
O=C(Nc1cccc(S(=O)(=O)N2CCCCC2)c1)c1ccc(OCC2CCCO2)cc1 (stereo unspecified)	none
CC1=Nc2ccccc2/C1=C/c1sc(=S)n(-c2cccc(C(=O)O)c2)c1O	none
Cc1ccc(-n2c(SCC(=O)Nc3ccc(OCc4ccccc4)cc3)nnc2-c2ccccc2)cc1	none (no result: GalR3 antagonist, NCOA1 inh, NCOA3 inh, NR5A2 inv ag)
COc1cccc(C(=O)Nn2c(-c3cccs3)nc3ccccc3c2=O)c1OC	none
Cc1ccccc1C(=O)N/N=C/c1ccc([N+](=O)[O-])s1	NR2F2 inh 57.1 | VP16 Luc counter 55.1 | NR2F2 inh conf 44.2
Cc1ccc(S(=O)(=O)N2C[C@H]3C(=O)C[C@@H](c4ccccc4)N(S(C)(=O)=O)[C@H]3C[C@H]2c2ccccc2)cc1	none
Cc1ccc(C(=O)N2c3ccccc3N(Cc3ccccc3)C(=O)C2(C)C)cc1	NR2F2 inh 51 | VP16 Luc counter inactive | NR2F2 inh conf 47
